Source: PubChem BioAssay (NCI)
About 83,000 compounds went through this panel and 20% of them were active in at least one assay; those are over-represented in the sample as a whole.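 Plates (96-well) were seeded with cells, treated with compound at one concentration, and incubated for 48 hours before percent growth was determined.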 Values without a mark were called inactive. Calls of active or inactive are those of the source. The calls were made as follows: active = growth percent below 10; inactive = the rest.

Experiments:
Assay in all cases: NCI-60 one-dose screen, 48 h (100 = growth as untreated, 0 = no growth, -100 = all killed)
Details in all cases: 10 µM unless noted
[1] = test system: SR leukemia
[2] = test system: RPMI-8226 leukemia
[3] = test system: OVCAR-8 ovarian
[4] = test system: OVCAR-5 ovarian
[5] = test system: OVCAR-4 ovarian
[6] = test system: SK-OV-3 ovarian
[7] = test system: IGROV1 ovarian
[8] = test system: OVCAR-3 ovarian
[9] = test system: HS 578T breast
[10] = test system: NCI/ADR-RES ovarian

| Structure (SMILES) | growth [1] | growth [2] | growth [3] | growth [4] | growth [5] | growth [6] [%] | growth [7] | growth [8] | growth [9] | growth [10] |
| --- | --- | --- | --- | --- | --- | --- | --- | --- | --- | --- |
| O=c1ccc2nc(C(F)(F)F)nn(-c3ccccc3)c-2c1 | -11.3% (active) | 45.8% | 73.1% | 102% | 79.8% | 79.3 | 71.7% | -26.1% (active) | 74% | 84% |
| O=C(/C=C\c1ccco1)/C=C/c1ccco1 | 103% | 99.1% | 99.8% | 95.1% | 105% | 104 | 110% | 134% | 105% | 105% |
| Cc1nc2ccccc2c(/C=C/c2ccc(C(F)(F)F)cc2)c1C(=O)/C=C/c1ccccc1 | 8.57% (active) | -17.8% (active) | -13% (active) | -75.7% (active) | -1.62% (active) | 48.2 | -37.3% (active) | -62.7% (active) | -0.739% (active) | -33.8% (active) |
| COC(=O)c1c2c(c(C)[n+]([O-])c1C)C(=O)C=CC2=O | 20.2% | -24.8% (active) | -6.72% (active) | -61.1% (active) | -16.6% (active) | 90.3 | -38.2% (active) | -8.77% (active) | 0.0938% (active) | -19.8% (active) |
| C#CCOc1cccc(-c2ncc3cc(NC(=O)CCl)ccc3n2)c1 | -28.2% (active) | -24.9% (active) | 6.25% (active) | -58.8% (active) | -28.2% (active) | 76.8 | -52.7% (active) | -51.2% (active) | 31.7% | 7.12% (active) |
| COc1cccc(OC)c1Oc1c(-c2nc3ccccc3s2)c(C)nn1-c1ccccc1 | 6.99% (active) | 57.6% | 72.2% | 73.8% | 63.4% | 75.3 | 46.5% | 89.6% | 78.3% | 64.7% |
| COc1ccc(OC)c(Nc2nnc(-c3ccc(Cl)cc3)o2)c1 | 79.7% | 90.4% | 85.5% | 82.4% | 10.5% | 90.7 | 81.1% | 31.8% | 51.4% | 71.9% |
| COCC[C@H]1CCC/C=C/[C@@H]2C[C@H](O)C[C@H]2[C@H](O)/C=C/C(=O)O1 | 2.43% (active) | 11.1% | 5.65% (active) | 9.73% (active) | 26.6% | 33.6 | 16.1% | -47.8% (active) | 30.1% | 3% (active) |
| Oc1c(I)cc(-c2nc3ccccc3s2)cc1CN(Cc1ccccn1)Cc1ccccn1 | 6.31% (active) | 15.2% | 10.9% | 49.7% | 31.9% | 18.5 | 5.99% (active) | 31.5% | 46.8% | -2.29% (active) |
| NC(=S)N/N=C/c1cn(-c2ccccc2)nc1-c1cc2ccccc2oc1=O | 12.2% | 33.4% | 64.5% | 88.1% | 79.2% | 83.2 | 46.7% | 34.4% | 64.4% | 48.6% |
| N#Cc1c(-c2ccccc2)nc2c(c(-c3ccccc3)nn2-c2ccccc2)c1-c1ccc(N2CCOCC2)cc1 | 24.5% | 76% | 99% | 102% | 103% | 108 | 87.7% | 96% | 104% | 94.6% |
| C#CC#CC#CC#CC#CC#CC#CC#CCC1OCC(COC(=O)O[C@@H](C(=O)O[C@H]2C[C@@]3(O)[C@@H](OC(=O)c4ccccc4)[C@@H]4[C@]5(OC(C)=O)CO[C@@H]5C[C@H](O)[C@@]4(C)C(=O)[C@H](OC(C)=O)C(=C2C)C3(C)C)[C@@H](NC(=O)c2ccccc2)c2ccccc2)O1 (stereo not given in full) | 12.4% | 7.03% (active) | 14.8% | 18.8% | 59.5% | 41.9 | 22.2% | 4.93% (active) | -4.44% (active) | 93.5% |
| COc1ccc(-c2oc(=O)ccc2-c2cc(OC)c(OC)c(OC)c2)cc1O | 8.87% (active) | 14.6% | 23.1% | 35.7% | 47.6% | 28.3 | 29.8% | -59.3% (active) | -7.79% (active) | 29.1% |
